Inconclusive results are not listed. Entries that show only a call come without a potency. The source made the active and inactive calls. Unless noted, the call rests on the fitted dose curve; in most records, active means well fitted curve in the direction sought with a large enough effect; inconclusive means small, poorly fitted or top-dose-only effect, or another doubt; inactive means no such curve, though single readings can be large; an effect the other way counts as inactive or inconclusive.
How the values were obtained:
[1] = target: Glucocorticoid receptor (Homo sapiens) (UniProt P04150); assay: qHTS assay for small molecule antagonists of glucocorticoid receptor signaling (AID 588533; active means well fitted inhibition curve with a large enough effect in the signal ratio, with a control signal flat, not every such curve was filed as active; the % refers to the signal ratio;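 further: cells stimulated with 2 nM dexamethasone as agonist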)
Procedure, shortened: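 Antagonist-mode qHTS: compound titrations added to GRE-bla HeLa cells, then dexamethasone 2 nM final; 18 h, 37 C. CCF4 FRET fluorescence normalized to dexamethasone and DMSO; IC50 from Hill fit.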

[2] = qHTS assay for small molecule agonists of the antioxidant response element (ARE) signaling pathway (AID 651741; active means well fitted activation curve with a large enough effect in the signal ratio; the % refers to the signal ratio; further: potency means the concentration at half of the fitted maximal effect)
Procedure, shortened: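 Seeding 2,000 ARE-bla HepG2 cells per well preceded a 5 h incubation at 37 C/5% CO2 and a 16 h compound exposure at 37 C. Beta-lactamase reporter activity was then quantified by fluorescence after 2 h with LiveBLAzer B/G FRET substrate.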

[3] = qHTS assay for small molecule agonists of the antioxidant response element (ARE) signaling pathway measured by Nrf2-dependant transcriptional activity (AID 720636; active means well fitted curve in the direction sought with a large enough effect in the repeat runs; an effect the other way counts as inactive or inconclusive)
Procedure, shortened: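 Nrf2-dependent transcription read as ONE-Glo luciferase signal from ARE-luc HepG2 reporter cells after 16 hr compound treatment at 37 C, 5% CO2, in assay medium with 1% dialyzed FBS.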

[4] = qHTS assay for cell viability of HEK293 cells (AID 743288); conditions: ATP luminescence (CellTiter-Glo), 18 h; max response: stronger effect = lower value; further: nearly all actives have a fitted effect of over 50% in size
Procedure, shortened: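 Parental HEK293 cells, 2,000 per well, preincubated at least 5 h at 37 C, then exposed to compounds in DMSO for 18 h at 37 C. Viability by CellTiter-Glo ATP luminescence after 30 min at room temperature.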

[5] = qHTS for Inhibitors of Plasmodium falciparum (DD2) proliferation (AID 504314);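 further: parasite DNA measured by SYBR Green fluorescence after red cell lysis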
Procedure, shortened: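 Erythrocytes infected with P. falciparum Dd2 (0.3% parasitemia, 2.5% hematocrit) exposed to compound 72 h at 37C, 5% CO2. Parasite DNA quantified by SYBR Green fluorescence after saponin/Triton lysis overnight; normalized to 0.29 uM artemisinin and DMSO.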

[6] = qHTS for Inhibitors of Plasmodium falciparum (GB4) proliferation (AID 504315); further: nearly all actives have a fitted effect of over 50% in size
Procedure, shortened: (§1)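 Erythrocytes infected with P. falciparum line (0.3% parasitemia, 2.5% hematocrit final) incubated with compounds 72 h at 37 °C, 5% CO2; SYBR Green lysis buffer added, fluorescence read next day. Normalized to 0.29 uM artemisinin and DMSO.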

[7] = qHTS for Inhibitors of Plasmodium falciparum (7G8) proliferation (AID 504316); further: series mostly up to about 6.7 µM; nearly all actives have a fitted effect of over 65% in size
Procedure, shortened: as §1

[8] = qHTS for Inhibitors of Plasmodium falciparum (HB3) proliferation (AID 504318); further: nearly all actives have a fitted effect of over 60% in size
Procedure, shortened: as §1

[9] = qHTS for Inhibitors of Plasmodium falciparum (CP250) proliferation (AID 504320)
Procedure, shortened: as §1

[10] = qHTS for Inhibitors of ATXN expression: Validation (AID 588378); conditions: cell-based ATXN2 expression reporter assay, luminescence; further: potency means the concentration at half of the fitted maximal effect; nearly all actives have a fitted effect of over 75% in size
Procedure, shortened: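 HEK293 cells carrying ATXN2-firefly luciferase reporter, treated with compound 24 h at 37 °C. Viability read first by CellTiter-Fluor (405/525 nm), then reporter expression by Bright-Glo luminescence; controls were a known ATXN2 expression inhibitor and a luciferase inhibitor.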

[11] = target: Estrogen receptor (Homo sapiens) (UniProt P03372); assay: qHTS assay for small molecule antagonists of estrogen receptor alpha signaling (AID 588513; active means well fitted curve in the direction sought with a large enough effect in the signal ratio, with a control signal flat, not every such curve was filed as active; the % refers to the signal ratio)
Procedure, shortened: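 ER-alpha-UAS-bla GripTite HEK 293 cells in 2% charcoal/dextran-treated FBS medium; compounds titrated (1:2, duplicate), then stimulated with 0.5 nM 17-beta-estradiol for 18 h at 37C. CCF4 beta-lactamase fluorescence; Hill-fit IC50 and efficacy.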

[12] = qHTS assay for small molecule agonists of retinoid X receptor alpha signaling (AID 588544; calls by dose curve; further: potency means the concentration at half of the fitted maximal effect); conditions: HEK293T RXRa-UAS-bla, beta-lactamase reporter, 18 h; 530 nm emission
[13] = target: Retinoic acid receptor RXR-alpha (Homo sapiens) (UniProt P19793); assay: as above
[14] = qHTS assay for small molecule activators of the human pregnane X receptor (PXR) signaling pathway (AID 720659; call rule not given here)

Chain of Estrogen receptor (Homo sapiens) (P03372 whole entry, looked up): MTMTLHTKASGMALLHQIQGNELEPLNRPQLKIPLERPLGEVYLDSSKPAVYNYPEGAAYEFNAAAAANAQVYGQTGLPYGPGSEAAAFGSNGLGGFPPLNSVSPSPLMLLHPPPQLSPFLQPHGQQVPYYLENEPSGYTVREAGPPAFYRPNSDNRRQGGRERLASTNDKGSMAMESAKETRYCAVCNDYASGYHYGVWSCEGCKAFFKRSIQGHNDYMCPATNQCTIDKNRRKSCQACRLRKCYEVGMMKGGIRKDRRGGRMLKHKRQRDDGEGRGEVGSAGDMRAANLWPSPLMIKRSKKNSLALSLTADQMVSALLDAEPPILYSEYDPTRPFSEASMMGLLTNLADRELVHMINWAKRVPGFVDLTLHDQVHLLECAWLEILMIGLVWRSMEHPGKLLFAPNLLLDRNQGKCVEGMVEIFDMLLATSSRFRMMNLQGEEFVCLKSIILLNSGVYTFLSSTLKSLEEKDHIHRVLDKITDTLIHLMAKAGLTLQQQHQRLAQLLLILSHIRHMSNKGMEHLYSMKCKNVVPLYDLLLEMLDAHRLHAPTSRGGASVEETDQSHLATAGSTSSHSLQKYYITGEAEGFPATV
Chain of Retinoic acid receptor RXR-alpha (Homo sapiens) (P19793 whole entry, looked up): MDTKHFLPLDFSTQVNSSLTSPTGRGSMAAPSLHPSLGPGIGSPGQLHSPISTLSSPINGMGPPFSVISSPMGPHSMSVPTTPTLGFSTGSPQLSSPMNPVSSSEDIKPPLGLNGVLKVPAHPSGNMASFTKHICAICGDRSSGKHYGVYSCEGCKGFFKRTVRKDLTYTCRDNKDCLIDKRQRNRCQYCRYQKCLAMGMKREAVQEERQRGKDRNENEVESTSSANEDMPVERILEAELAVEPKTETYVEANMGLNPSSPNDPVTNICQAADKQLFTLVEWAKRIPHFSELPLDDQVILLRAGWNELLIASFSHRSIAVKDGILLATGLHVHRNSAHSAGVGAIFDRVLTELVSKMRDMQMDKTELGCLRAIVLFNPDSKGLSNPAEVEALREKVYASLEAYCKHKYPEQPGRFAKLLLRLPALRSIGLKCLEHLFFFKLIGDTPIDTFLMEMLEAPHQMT
Chain of Glucocorticoid receptor (Homo sapiens) (P04150 whole entry, looked up): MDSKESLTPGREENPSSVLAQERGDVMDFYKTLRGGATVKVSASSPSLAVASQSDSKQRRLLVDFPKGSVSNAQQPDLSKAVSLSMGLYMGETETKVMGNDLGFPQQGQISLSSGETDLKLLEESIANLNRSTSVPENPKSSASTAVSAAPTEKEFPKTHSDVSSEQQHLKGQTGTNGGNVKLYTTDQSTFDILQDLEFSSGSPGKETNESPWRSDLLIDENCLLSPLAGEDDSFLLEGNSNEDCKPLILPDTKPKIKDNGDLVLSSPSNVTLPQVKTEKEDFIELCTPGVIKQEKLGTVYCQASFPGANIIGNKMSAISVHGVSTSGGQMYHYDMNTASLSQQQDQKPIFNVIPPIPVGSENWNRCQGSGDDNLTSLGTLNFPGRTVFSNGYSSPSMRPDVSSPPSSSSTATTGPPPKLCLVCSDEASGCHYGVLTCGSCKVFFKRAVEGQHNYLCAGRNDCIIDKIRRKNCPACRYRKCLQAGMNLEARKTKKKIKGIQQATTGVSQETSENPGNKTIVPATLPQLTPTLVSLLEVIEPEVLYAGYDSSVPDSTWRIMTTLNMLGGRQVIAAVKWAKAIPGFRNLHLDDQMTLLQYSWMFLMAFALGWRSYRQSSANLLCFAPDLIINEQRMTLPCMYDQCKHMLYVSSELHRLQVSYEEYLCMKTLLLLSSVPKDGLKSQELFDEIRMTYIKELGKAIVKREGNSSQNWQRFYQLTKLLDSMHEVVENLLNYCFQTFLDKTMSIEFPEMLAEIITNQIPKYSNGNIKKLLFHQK

CC(C)=CC1C(C(=O)OCc2coc(Cc3ccccc3)c2)C1(C)C (centres undefined)
Potency [1]: inactive
Potency [2]: 61.1 µM (active)
Potency [3]: inactive
max response [4]: 0.368% (inactive)

CCC1CN2CCC1CC2[C@@H](Oc1cc2ccccc2c2ccccc12)c1ccnc2ccc(O)cc12 (some centres undefined)
outcome [5]: inactive
outcome [6]: inactive
outcome [7]: inactive
outcome [8]: inactive
outcome [9]: inactive

CC[C@@H](CO)Nc1nc(NCc2ccccc2)c2ncn(C(C)C)c2n1
Potency [10]: 31.6 µM (active)

O=C(NC(=O)c1c(F)cccc1F)Nc1ccc(Cl)cc1
Potency [11]: inactive
max response [12]: -17.2%
Potency [13]: 15.8 µM (active)
outcome [14]: inactive

From PubChem BioAssay (NCATS)
